Data: PubChem BioAssay (Tox21)
“And” between values parts separate entries of the source, which are not always exact repeats. Equal values may be shown once. Inconclusive results are not listed. The source made the active and inactive calls. Unless noted, calls follow the shape of the dose curve; as a rule, active = well fitted curve in the direction sought with a large enough effect in the repeat runs; inconclusive = weak or mixed curves; inactive = no such curve, though single readings can be large; an effect the other way counts as inactive or inconclusive.

Columns and labels:
[1] = qHTS assay to identify small molecule agonists of the peroxisome proliferator-activated receptor delta (PPARd) signaling pathway - cell viability counter screen (AID 743211); also: nearly all actives have a fitted effect of over 55% in size; also: potency is read from the fitted curve at half-maximal effect
Procedure, shortened: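 Luminescent ATP viability assay (CellTiter-Glo, 30 min RT) in UAS-bla HEK293H cells carrying the PPAR delta reporter construct, 3000 cells/well, after a 17 h compound treatment at 37 C.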

[2] = qHTS assay to identify small molecule antagonists of the peroxisome proliferator-activated receptor delta (PPARd) signaling pathway - cell viability counter screen (AID 743213); also: nearly all actives have a fitted effect of over 50% in size; also: potency is read from the fitted curve at half-maximal effect
Procedure, shortened: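 PPARd-bla HEK293H cells were treated with compounds plus agonist L165041 (300 nM final) for 17 h at 37 C. Viability was then read in the same wells by CellTiter-Glo luminescence after 30 min at room temperature.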

[3] = qHTS assay to identify small molecule agonists of the farnesoid-X-receptor (FXR) signaling pathway - cell viability counter screen (AID 743218); also: nearly all actives have a fitted effect of over 45% in size; also: potency is read from the fitted curve at half-maximal effect
Procedure, shortened: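 Cells were seeded, left 5 h at 37 C and 5% CO2, then dosed with compound in DMSO for 16 h. After the beta-lactamase FRET read, CellTiter-Glo was added and luminescence measured 30 min later.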

[4] = qHTS assay to identify small molecule antagonists of the farnesoid-X-receptor (FXR) signaling pathway - cell viability counter screen (AID 743221; active = well fitted cell-killing curve with a large enough effect in the repeat runs, not every such curve was filed as active; also: nearly all actives have a fitted effect of over 50% in size; also: potency is read from the fitted curve at half-maximal effect)
Procedure, shortened: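 In GeneBLAzer FXR-UAS-bla HEK 293T cells stimulated with 50 uM chenodeoxycholic acid (final), compounds acted for 16 h at 37 C. Viability was assessed afterwards by CellTiter-Glo luminescence.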

[5] = target: Vitamin D3 receptor (Homo sapiens) (UniProt P11473); experiment: qHTS assay to identify small molecule agonists of the vitamin D receptor (VDR) signaling pathway (AID 743222; calls by dose curve)
Procedure, shortened: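 Cells carrying a VDR-driven beta-lactamase reporter are seeded at 2,000 per well and rested 4 h. Compounds in DMSO are added for 16 h at 37C, and FRET substrate fluorescence is measured after 2 h at room temperature.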

[6] = target: Vitamin D3 receptor (Homo sapiens) (UniProt P11473); experiment: qHTS assay to identify small molecule antagonists of the vitamin D receptor (VDR) signaling pathway (AID 743223; active = well fitted inhibition curve with a large enough effect in the signal ratio in the repeat runs, not every such curve was filed as active; the % refers to the signal ratio)
Procedure, shortened: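 Agonist 1alpha,25-dihydroxyvitamin D3 (3 nM in well) was added with each compound to VDR-bla cells preincubated 4 h. Cells stood 16 h at 37C, then FRET substrate 2 h at room temperature; fluorescence intensity recorded.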

[7] = target: Bile acid receptor (Homo sapiens) (UniProt Q96RI1); experiment: qHTS assay to identify small molecule antagonists of the farnesoid-X-receptor (FXR) signaling pathway (AID 743217; active = well fitted inhibition curve with a large enough effect in the signal ratio in the repeat runs, not every such curve was filed as active; the % refers to the signal ratio)
Procedure, shortened: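 Cells carrying a UAS-driven beta-lactamase reporter (GeneBLAzer FXR-UAS-bla HEK 293T) were plated and rested 5 h at 37 °C. Compounds in DMSO were added alongside chenodeoxycholic acid agonist at 50 uM final and left 16 h at 37 °C before FRET substrate readout.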

[8] = target: Bile acid receptor (Homo sapiens) (UniProt Q96RI1); experiment: qHTS assay to identify small molecule agonists of the farnesoid-X-receptor (FXR) signaling pathway (AID 743220; active = well fitted activation curve with a large enough effect in the signal ratio in the repeat runs, not every such curve was filed as active; the % refers to the signal ratio)
Procedure, shortened: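 FXR-UAS-bla HEK 293T cells carrying a UAS-driven beta-lactamase reporter were plated for 5 h at 37C/5% CO2, then exposed to DMSO-dissolved Tox21 10K compounds for 16 h at 37C. A LiveBLAzer B/G FRET substrate was loaded for 2 h at room temperature before fluorescence reading.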

[9] = target: Peroxisome proliferator-activated receptor delta (Homo sapiens) (UniProt Q03181); experiment: qHTS assay to identify small molecule agonists of the peroxisome proliferator-activated receptor delta (PPARd) signaling pathway (AID 743212; calls by dose curve)
Procedure, shortened: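 Cells expressing a UAS-driven beta-lactamase reporter (PPARd-bla HEK293H) were given test compounds after a 5 h settle and kept at 37 C. Reporter activity was then measured as FRET fluorescence using LiveBLAzer B/G substrate.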

Measured: Potency

Chain of Vitamin D3 receptor (Homo sapiens) (P11473 whole entry, looked up): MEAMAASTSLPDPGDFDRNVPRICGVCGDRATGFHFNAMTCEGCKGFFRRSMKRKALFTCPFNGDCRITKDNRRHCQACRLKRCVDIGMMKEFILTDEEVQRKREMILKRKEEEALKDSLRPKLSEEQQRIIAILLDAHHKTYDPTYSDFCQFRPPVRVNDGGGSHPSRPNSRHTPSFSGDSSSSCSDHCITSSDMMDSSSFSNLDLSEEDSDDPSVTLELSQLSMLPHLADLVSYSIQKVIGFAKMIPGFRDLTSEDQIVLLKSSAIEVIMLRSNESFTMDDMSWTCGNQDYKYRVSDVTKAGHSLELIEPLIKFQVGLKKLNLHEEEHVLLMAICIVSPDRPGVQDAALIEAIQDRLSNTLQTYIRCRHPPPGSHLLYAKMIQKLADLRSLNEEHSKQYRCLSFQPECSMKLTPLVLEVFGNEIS
Chain of Bile acid receptor (Homo sapiens) (Q96RI1 whole entry, looked up): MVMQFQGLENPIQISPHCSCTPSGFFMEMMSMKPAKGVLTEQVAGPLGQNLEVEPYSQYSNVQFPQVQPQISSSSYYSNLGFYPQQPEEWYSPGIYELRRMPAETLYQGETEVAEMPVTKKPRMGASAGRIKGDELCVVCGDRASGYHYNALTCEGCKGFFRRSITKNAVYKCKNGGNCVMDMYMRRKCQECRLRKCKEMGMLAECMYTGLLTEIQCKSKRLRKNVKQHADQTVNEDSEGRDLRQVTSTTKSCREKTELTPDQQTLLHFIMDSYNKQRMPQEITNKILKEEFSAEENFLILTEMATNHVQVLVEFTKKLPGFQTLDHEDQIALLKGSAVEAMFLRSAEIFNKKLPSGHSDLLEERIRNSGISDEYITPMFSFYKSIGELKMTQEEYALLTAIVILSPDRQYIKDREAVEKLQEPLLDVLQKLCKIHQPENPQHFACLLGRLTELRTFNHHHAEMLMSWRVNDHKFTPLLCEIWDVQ
Chain of Peroxisome proliferator-activated receptor delta (Homo sapiens) (Q03181 whole entry, looked up): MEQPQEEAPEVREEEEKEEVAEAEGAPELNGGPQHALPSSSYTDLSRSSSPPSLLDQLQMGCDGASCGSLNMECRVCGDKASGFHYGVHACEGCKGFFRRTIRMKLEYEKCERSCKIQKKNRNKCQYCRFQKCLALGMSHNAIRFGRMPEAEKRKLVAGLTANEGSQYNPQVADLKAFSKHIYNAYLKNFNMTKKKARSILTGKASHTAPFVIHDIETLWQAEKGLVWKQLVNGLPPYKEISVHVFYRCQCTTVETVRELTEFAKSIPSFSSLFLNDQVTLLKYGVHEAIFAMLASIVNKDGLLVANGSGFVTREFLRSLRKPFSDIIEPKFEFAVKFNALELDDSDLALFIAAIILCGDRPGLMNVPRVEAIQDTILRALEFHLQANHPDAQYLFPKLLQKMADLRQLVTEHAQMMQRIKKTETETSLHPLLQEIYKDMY

S=c1[nH]c2ccccc2[nH]1
inactive: [1] | [2] | [3] | [4]

CC1(C)Cc2cccc(O)c2O1
inactive: [1] | [2] | [3] | [4] | [5] | [6]

CCC/C=N/O
inactive: [1] | [2] | [7] | [3] | [8] | [4] | [5] | [6]

O=C(O)CF
inactive: [1] | [2] | [3] | [4] | [5] | [6]

CCC[CH2][Sn]([Cl])([Cl])[CH2]CCC
active: [1] 198 nM and 61.6 nM | [2] 556 nM and 155 nM | [3] 140 nM and 24.5 nM | [4] 222 nM and 123 nM

CC(C)Nc1ccc(Nc2ccccc2)cc1
inactive: [9] | [3] | [8] | [4]
active: [2] 43.6 µM

[Cl-].[Cl-].[Cl-].[Fe+3]
inactive: [1] | [2] | [3] | [4]

Clc1ccc(C(Cl)(Cl)Cl)cc1
inactive: [1] | [2] | [7] | [3] | [8] | [4]

CS(=O)(=O)NC(=O)c1cc(Oc2ccc(C(F)(F)F)cc2Cl)ccc1[N+](=O)[O-]
inactive: [1] | [2] | [7] | [3] | [8] | [4] | [5]

O=[N+]([O-])/N=C1\NCCN1Cc1ccc(Cl)nc1
inactive: [1] | [2] | [7] | [3] | [8] | [4] | [5] | [6]

Cl
inactive: [1] | [2] | [3] | [4]

CCCCCCCC[N+](C)(CCCCCCCC)CCCCCCCC
active: [1] 4.36 µM and 2.46 µM and 5.49 µM | [2] 3.88 µM and 2.46 µM and 5.49 µM | [3] 7.75 µM and 2.19 µM and 7.76 µM | [4] 13.8 µM and 7.77 µM and 21.9 µM

COc1ccc(O)c(C(C)(C)C)c1
inactive: [1] | [2] | [7] | [3] | [8] | [4] | [5] | [6]

O=S(=O)(O)C(F)(F)C(F)(F)C(F)(F)C(F)(F)C(F)(F)C(F)(F)C(F)(F)C(F)(F)F
active: [2] 26.2 µM and 43.6 µM | [3] 52.3 µM and 49 µM and 33.6 µM | [4] 41.6 µM and 13.8 µM and 6.16 µM
inactive: [1] | [5] | [6]

CC(C)(O)C#N
inactive: [1] | [2] | [7] | [3] | [8] | [4] | [5] | [6]

CC(C)COC(=O)c1ccccc1C(=O)OCC(C)C
inactive: [1] | [2] | [7] | [3] | [8] | [4]

CC(C)(O)C(=O)Nc1ccc([N+](=O)[O-])c(C(F)(F)F)c1
inactive: [1] | [2] | [3] | [4] | [5]

NN=C(N)N
inactive: [1] | [2] | [3] | [4]
